Screening results (PubChem BioAssay)
Sm TGR inh – S. mansoni TGR enzyme inhibition. Q962Y6. purified TGR, DTNB reduction, TNB absorbance 405 nm. Potency, µM (doses to about 114 µM), for the others: top-dose activity change, negative = inhibition, usual class: inhibitors. 360,000 compounds, 3% hits. AID 485364; also: % is scaled to controls: 0 for no effect and ±100 for the full control effect; nearly all actives have a fitted effect of over 60% in size
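TGR 20 nM + NADPH 100 uM (dispensed conc.), cpd preinc 15 min RT; start with NADPH (500 uM addition) then DTNB (15 mM addition). Kinetic TNB absorbance, 405 nm filter. Four-parameter Hill fit across titration.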
Pf growth 96h – P. falciparum growth inhibition at 96 hour, primary screen for plastid delayed-death inhibitors; P. falciparum luciferase reporter growth, 96 h; Potency, µM (doses to about 28.7 µM), for inactives: at the highest dose activity change, negative = inhibition, usual class: inhibitors; 320,000 compounds, 6.9% hits; also: % is scaled to controls: 0 for no effect and ±100 for the full control effect
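Plates of compound plus infected erythrocytes (2% hematocrit, 0.05% parasitemia final) incubate 96 hours, 37 C, 5% CO2. Detection reagent added; reduced luminescence from the parasites' luciferase reporter flags inhibition.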
Pf growth 48h – P. falciparum growth inhibition at 48 hours (one generation). AID 504832. 310,000 compounds, 5.9% hits. Potency, µM (titrated, usually from 28.7 µM), for the others: at the top dose activity change, negative = inhibition, usual class: inhibitors. P. falciparum luciferase growth in erythrocytes, 48 h; also: % is scaled to controls: 0 for no effect and ±100 for the full control effect
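Luminescence readout; reporter = integrated firefly luciferase in P. falciparum. RBC culture at 2% hematocrit, 0.1% parasitemia final, 37 C/5% CO2; decreased signal taken as growth inhibition.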
NS1 inh – influenza NS1 inhibition. 270,000 compounds, 0.4% hits. Potency, µM (highest dose often 46.1 µM), for the others: at the top dose activity, positive = more growth; calls by dose curve; also: actives are rising curves; nearly all actives have a fitted effect of over 50% in size
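OD600 was taken as the measure of yeast growth restored by compound in an NS1-expressing S. cerevisiae strain. Cells had been washed out of glucose medium and diluted 1:100 into galactose -URA medium, pH 6.0.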
AMA1-RON2 inh – disrupts binding of P. falciparum AMA1 to RON2; AlphaScreen AMA1-biotinylated RON2 peptide binding; Potency, µM (doses to about 58.2 µM), without a hit: at the top dose activity change, negative = inhibition, actives largely listed as inhibitors; 360,000 compounds, 0.2% hits;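 also: 0% = vehicle wells and -100% = peptide control; nearly all actives have a fitted effect of over 45% in size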
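AMA1 (3D7) with his tag at 25 nM final met compounds first, then biotinylated RON2 peptide at 25 nM; detection used donor plus acceptor beads, 10 µg/mL apiece, read by AlphaScreen after 30 min at room temperature.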
Numbers without * were called inactive; u = inconclusive; x = no result given; [ ] = another dose, or the depositor's remark. Rows were chosen to be rich in hits. Some 11% of all compounds tested hit in one or more screens of this group. Unless noted, calls follow the shape of the dose curve; as a rule, active = well fitted curve in the direction sought with a large enough effect; inconclusive = small, poorly fitted or top-dose-only effect, or another doubt; inactive = no such curve, though single readings can be large; an effect the other way counts as inactive or inconclusive. Potency is read from the fitted curve at half-maximal effect.

SMILES	Sm TGR inh	Pf growth 96h	Pf growth 48h	NS1 inh	AMA1-RON2 inh
O=C(COc1ccc(Cl)cc1)NCCNC(=O)c1cnccn1	-2.9%	u	19.6%	4.8%	-3.6%
CC(C)[C@H]1C(=O)Nc2ccccc2N1C(=O)N[C@@H](Cc1ccccc1)C(=O)N[C@@H](Cc1ccccc1)C(=O)O	-1.3%	u	-2.6%	u	13.6%
CCOC(=O)C1=NN(C(C)=O)C2(CC(=O)N(c3cc(C)cc(C)c3)C2=O)C1 (centres undefined)	-9.6%	16.6%	-4.3%	3.4%	24.5%
O=C1CN(S(=O)(=O)c2ccc(F)cc2)c2ccccc2N1	-0.3%	-12.2%	42.3%	3.8%	1.3%
CC(CO)Nc1nc(SCc2ccccc2)nc2sc3c(c12)CCC3 (centres undefined)	-30.1%	7.38µM*	u	5.6%	9.6%
CSc1ccccc1NC(=O)c1ccc(N2CC3CC(C2)c2cccc(=O)n2C3)c(NC(=O)c2ccncc2)c1 (centres undefined)	3.1%	u	9.28µM*	-1.8%	-11.5%
CC1(C)CC(=O)C(C=NCCN2CCN(C(=O)Cc3ccccc3)CC2)=C(O)C1	4.7%[11.4 µM]	u	x	-1.5%	50.3%
CC1CC(C)CN(CCCNC(=O)CN2C(=O)c3cccnc3Oc3ccc(Cl)cc32)C1 (centres undefined)	7.2%	u	10.4µM*	0.3%	-2.9%
Cc1cc(=O)n2c3c(sc2n1)C(=O)N(Cc1ccccc1)C3=O	1.12µM*	x	-4.4%	-36.4%	x
Cc1ccc(C)c(CSc2ccc3nnc(-c4ccccn4)n3n2)c1	-4.2%	u	13.1µM*	x	-17.3%
CC1CCC2C(=O)N(c3ccc(NC4CCN(Cc5ccccc5)CC4)c([N+](=O)[O-])c3)C(=O)C2C1 (centres undefined)	2.8%	18.1%	11.7µM*	x	-7.4%
COc1ccc(C2CC(=O)c3sc(N)nc3C2)cc1 (centres undefined)	-24.6%	2.62µM*	2.94µM*	3.6%	-24.1%
CC(C)c1nnc(NC(=O)CCS(=O)(=O)c2ccccc2)s1	17.8µM*	18.1%	0.0%	-2.5%	-16.0%
CC(=O)N1c2ccccc2NC2=C(C(=O)CCC2)C1c1ccco1 (centres undefined)	35.5µM*	117.5%	u	x	6.4%
Cc1cc2cc(CCNC(=O)c3ccc(C)c([N+](=O)[O-])c3)c(=O)[nH]c2cc1C	-3.5%	u	-29.1%	25.7%	31.4%
CC1CCN(S(=O)(=O)c2ccc3c(c2)CCC(=O)N3CC(=O)Nc2cccc(C#N)c2)CC1	9.7%	u	11.7µM*	x	x
Cc1ccsc1/C=N/N=C/c1sccc1C	1.2%	8.28µM*	487.8%	-25.8%	-8.7%
Nc1nc2c(s1)C(=O)CC(c1ccccc1)C2 (centres undefined)	-13.3%	x	x	0.7%	-2.4%
Oc1ccc(Cl)cc1C1=NNC(c2cccs2)C1 (centres undefined)	17.8µM*	11.7µM*	3.29µM*	-71.0%	82.0%
CCSc1nnc2c(n1)OC=Nc1ccc(Br)cc1-2	0.4%	u	-14.0%	-39.3%	-2.3%
COc1cccc(C(=O)/C=C/Nc2ccc(S(=O)(=O)Nc3nc(C)cc(C)n3)cc2)c1	7.0%	2.08µM*	-1.6%	-12.3%	-8.1%
Cc1ccccc1-c1nc(S(=O)(=O)c2ccc(Br)cc2)c(NCc2cccnc2)o1	-9.6%	x	13.1µM*	18.0%	-6.7%
N#Cc1cccc(NC(=O)CNc2cccc(S(=O)(=O)N3CCCC3)c2)c1	-2.6%	u	10.4µM*	x	13.8%
C[C@H](CO)N1C[C@H](C)[C@@H](CN(C)Cc2ccc(-c3ccccc3)cc2)Oc2c(NS(=O)(=O)c3cccs3)cccc2C1=O	x	x	x	x	-25.2%
O=C(NC12CC3CC(CC(C3)C1)C2)N1CCN(c2ccccc2)CC1	-8.2%	375.2%	u	-11.0%	18.3%
SMILES	Sm TGR inh	Pf growth 96h	Pf growth 48h	NS1 inh	AMA1-RON2 inh
COc1cc2c(cc1OC)CN(C1CCCN(Cc3cc(Cl)ccc3O)C1)CC2 (centres undefined)	u	9.28µM*	u	-9.1%	45.4%
CC1(C)CC(=O)C(C=NCCN2CCN(C(=O)CCl)CC2)=C(O)C1	17.8µM*	u	u	4.5%	91.9%
CCOC(=O)c1cnc2ccc(OC)cc2c1NCCc1ccc(OC)c(OC)c1	2.2%	u	2.62µM*	0.2%	16.4%
c1ccc(CCn2c(C3CC3)nc3ccccc32)cc1	-15.3%	3.29µM*	x	-63.2%	2.0%
CN(Cc1nc(Cc2ccccc2F)no1)[C@@H]1CS(=O)(=O)C[C@H]1O	5.6%	11.7µM*	34.1%	0.3%	9.9%
NC(=O)C(Cc1ccccc1)NS(=O)(=O)c1ccc(N2CCCC2=O)cc1 (centres undefined)	-13.7%	9.28µM*	-3.8%	-3.3%	1.8%
Cc1[nH]n2cnnc2c(=O)c1Br	2.1%	52.6%	4.3%	u	-4.1%
CC(=O)c1cccc(CN2CCCC(N3CCN(c4ccccc4F)CC3)C2)c1 (centres undefined)	u	u	u	8.1%	30.4%
C/C(=N\NC(=O)c1c[nH]c2ccccc12)c1ccc(C)o1	-10.6%	0.928µM*	x	-1.0%	59.1%
COc1ccc2cc(CCNC(=O)c3cc4ccccc4o3)c(=O)[nH]c2c1	-34.6%	1.47µM*	37.0%	-0.8%	-9.9%
O=C(CN1C(=O)c2cccnc2Oc2ccc(Cl)cc21)N1CCOCC1	3.3%	-11.2%	-5.4%	-1.7%	24.8%
COc1cc(C(=O)Nc2ccc3c(c2)C(=O)N(CCC(=O)O)C3=O)cc(OC)c1OC	-2.6%	x	7.9%	-8.1%	2.7%
CC(=O)N1CCN(Cc2nc3cc(NC(=O)C4CCCCC4)ccc3n2C)CC1	-3.7%	1.85µM*	-22.8%	8.4%	12.9%
CN(C(=O)CC(=O)Nc1ccc2nc3n(c(=O)c2c1)CCCCC3)c1ccccc1F	1.3%	x	x	x	x
CC(C)(C)c1ccc(C(=O)Nc2cccc3ncccc23)cc1	-14.5%	u	u	0.6%	-5.5%
O=C(CSc1ccc(Cl)cc1)NCc1ccco1	-13.9%	u	76.7%	-3.3%	-9.1%
Cc1ccc(Cn2cnc3c(cnn3C(C)(C)C)c2=O)cc1	0.4%	-20.2%	55.7%	x	1.0%
CCCc1cnc2c(c1SCc1cccc(C)c1)c(=O)n(C)c(=O)n2C	10.1%	x	x	x	x
COc1ccc(C(=O)NCCc2ccccn2)cc1S(=O)(=O)Nc1ccc(Br)cc1	0.7%	u	u	x	0.2%[11.6 µM]
O=C(O)c1ccccc1C(=O)NCCc1c(C(=O)O)[nH]c2ccc(Cl)cc12	5.1%	20.4%	2.6%	0.7%	-1.8%
O=C(Nc1cccc(-c2nc3ccccc3o2)c1)c1ccc(-c2ccc(Br)cc2)o1	39.8µM*	x	x	x	x
COc1ccc(OCCCC(=O)N(C)CC(=O)Nc2c(C)cccc2C)cc1	-0.4%	50.3%	-9.7%	x	-10.5%
Cc1ccc(N2CCN(C(=O)Cn3ncc4c([nH]c5ccc(C)cc54)c3=O)CC2)c(C)c1	7.0%	x	x	x	x
CS(=O)(=O)N(CC(=O)NCc1ccco1)c1cccc([N+](=O)[O-])c1	x	u	17.3%	1.7%	-4.6%
CCN1CCN(Cc2cc(OC)c(OC)cc2[N+](=O)[O-])CC1	31.6µM*	73.5%	57.7%	5.1%	-3.0%
